From ChEMBL document CHEMBL1157539, “Thousands of chemical starting points for antimalarial lead identification” (Nature, 2010) come the findings set out here.

For this assay, the system named is HepG2. Put plainly: GSK_TCMDC: Percent inhibition of human HepG2 cell line. Test compounds present at 10uM. Format: functional.
Compound `O=[N+]([O-])c1ccc(C2=NN(S(=O)(=O)c3c(Cl)cc(Cl)cc3Cl)CCCC2)cc1` returned an Inhibition of 5%.

`Cc1cccc2nc(-c3ccc(-c4ccc(CNCCCN5CCCC5=O)cc4)cc3)[nH]c12.O=C(O)C(F)(F)F` displayed an Inhibition of 7%.

`O=C(Nc1cccc(F)c1)NC1CCN(CCCCCNC(=O)C2CC2c2ccc(Cl)c(Cl)c2)CC1` (stereo not given) yielded an Inhibition of 41%.

With `C=CCN1C(=O)c2[nH]nc(-c3cc(C)c(C)cc3O)c2C1c1cccc(Br)c1` (stereo not given), the Inhibition amounted to 0%.

The compound `COc1cccc(Nc2nccc(NCC(O)c3ccc(C(F)(F)F)cc3)n2)c1` (stereo not given) yielded an Inhibition of 14%.

In turn, `Cl.N#Cc1ccc2c(c1)CCN(CCC1CCC(NC(=O)c3ccc(-c4ccccn4)s3)CC1)CC2` (stereo not given) came in with an Inhibition of 16%.

Take `CCCC(CNCc1cccc(OC(F)(F)F)c1)CNc1cc(=O)c2ccccc2[nH]1` (stereo not given): the Inhibition is reported as 0%.

Regarding `Cn1nccc1C(=O)NCCNCc1ccc(-c2cccc(-c3nc4cc(F)ccc4[nH]3)c2)cc1.O=C(O)C(F)(F)F`, the Inhibition is 37%.

Consider `Cc1cc(NCCc2ccccc2)nc(NC(=N)Nc2cccc(F)c2)n1`, for which the Inhibition is given as 0%.

Compound `COc1ccc(NC(=O)[C@H](C)Nc2cc(C)nc(NCC3CCCCC3)n2)cc1.O=C(O)C(F)(F)F` came in with an Inhibition of 12%.

The compound `CCCN(CCC)C(=O)c1cc(C(=O)N[C@@H](Cc2ccccc2)[C@H](O)CNCc2cccc(OC)c2)cc(N2CCCCS2(=O)=O)c1` registered an Inhibition of 0%.

In the case of `N=C(Nc1cccc(Cc2ccccc2)n1)Nc1ncccn1`, the Inhibition turned out to be 51%.

For `COc1ccc2nccc([C@@H](O)CN3CCC(NCc4cc5c(Cl)cccc5[nH]4)CC3)c2c1.O=C(O)C(=O)O`, the Inhibition is recorded as 40%.

`Cl.OCCNc1nc(Nc2ccccc2)nc2ccccc12`: the Inhibition is 5%.

`CCCNCc1ccc(-c2ccc(CN(Cc3ccc4c(c3)OCO4)C(=O)Cc3cccnc3)cc2)nc1.O=C(O)C(F)(F)F` yielded an Inhibition of 16%.

`COc1cccc(-c2cc(-c3ccc(NC(=O)c4ccccc4)cc3)c3c(N)ncnc3n2)c1`: the Inhibition is recorded as 0%.

As to `O=S(=O)(NC1=NCCC1)c1cccc(Nc2nc(C(F)(F)F)nc3ccccc23)c1`, the Inhibition is given as 6%.

Regarding `Cc1nc(-c2cccc(NCc3ccccc3)c2)[nH]c1C.Cl`, the Inhibition was determined as 16%.

As to `c1cncc(-c2cccc(CNc3nccc(Nc4ccc(OCCN5CCOCC5)cc4)n3)c2)c1`, the Inhibition was found to be 1%.

Regarding `COc1cccc(CNC(=O)NC2CCN(c3ccnc(Nc4ccc(F)cc4)n3)C2)c1` (stereo not given), the Inhibition came out at 20%.

Compound `O=C(Nc1cccc(-c2nc3ccccc3[nH]2)c1)c1cccc(NC(=O)c2ccco2)c1` returned an Inhibition of 9%.

Turning to `Cc1ccc(C)c(NC(=O)NC2CCN(c3ccnc(Nc4ccc(F)cc4)n3)C2)c1` (stereo not given), the Inhibition is recorded as 0%.

Compound `COc1ccc(CSC2CCCCC23NC(=S)NC3=S)cc1` (stereo not given) yielded an Inhibition of 0%.

For the compound `Cc1cc(N[C@@H](CC(C)C)C(=O)NCCc2ccccc2)nc(NCC2CCCCC2)n1.O=C(O)C(F)(F)F`, the Inhibition is 19%.

In turn, `COc1ccccc1C1CCN(C2CCC(NC(=O)c3cc(-c4ccc(Cl)cc4)cs3)CC2)CC1` (stereo not given) registered an Inhibition of 61%.

One may read the Inhibition as the percentage by which the read-out fell short of the control. A lower Inhibition goes with little suppression.
